Experimental data reported in PubChem BioAssay (NCI).
This is part of a sample that, as a whole, favours compounds with a hit. Of some 83,000 tested, about 20% had one in any assay.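 A percent growth of 40 corresponds to 60% growth inhibition; 0 means no net growth; -100 means all cells died. Active threshold: below 10.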 Values without a mark were called inactive. Active and inactive are the calls of the source.

Columns and labels:
Experiment in all cases: NCI-60 one-dose screen, 48 h (100 = growth as untreated, 0 = no growth, -100 = all killed)
Settings in all cases: 10 µM unless noted
[1] = test system: HCT-15 colon
[2] = test system: HT29 colon
[3] = test system: SNB-75 CNS
[4] = test system: SNB-19 CNS
[5] = test system: U251 CNS
[6] = test system: PC-3 prostate
[7] = test system: SK-MEL-5 melanoma
[8] = test system: UACC-62 melanoma
[9] = test system: LOX IMVI melanoma
[10] = test system: SK-MEL-28 melanoma

| Compound | growth [1] | growth [2] | growth [3] | growth [4] | growth [5] | growth [6] | growth [7] | growth [8] | growth [9] | growth [10] |
| --- | --- | --- | --- | --- | --- | --- | --- | --- | --- | --- |
| COc1ccc(S(=O)(=O)Nc2cc(Sc3cccc4cccnc34)c(O)c3ccccc23)cc1 | 10.9% | -37.8% (active) | 62.5% | 43% | 4.81% (active) | 26.3% | -32.7% (active) | -28.1% (active) | -55.8% (active) | -2.3% (active) |
| CON1CCC[C@]2(C)[C@H]3CC[C@@H]4[C@H]5[C@@H](O)C(C)(C)CC[C@]5(CO)CC[C@@]4(C)[C@]3(C)CC[C@H]2C1(C)C | 106% | 91.2% | 98.7% | 100% | 90% | 59.6% | 102% | 96% | 87.7% | 107% |
| COc1cc2c(cc1OCCCOC1=C=C=C(c3ccc4c(c3)c3cc(-c5ccc(OCCCOc6cc7c(cc6OC)C(=O)N6CCC[C@H]6C=N7)cc5)ccc3n4S(=O)(=O)c3ccc(C)cc3)C=C1)N=C[C@@H]1CCCN1C2=O | 69.4% | 37.7% | 4.32% (active) | 61.6% | -29.8% (active) | 42.7% | 39% | -14.1% (active) | -14.5% (active) | 64.8% |
| CCOc1ccccc1NC(=O)c1cc2ccccc2cc1O | 45.4% | 99.8% | 87.7% | 52.9% | 24.4% | 20.9% | 25.6% | 21.2% | 51.1% | 87.7% |
| CC[C@@H]1NC(=O)[C@H]([C@H](O)[C@H](C)C/C=C/c2ccc(CN3C(=O)C(C)=C(C)C3=O)cc2)N(C)C(=O)[C@H](C(C)C)N(C)C(=O)[C@H](CC(C)C)N(C)C(=O)[C@H](CC(C)C)N(C)C(=O)[C@@H](C)NC(=O)[C@H](C)NC(=O)[C@H](CC(C)C)N(C)C(=O)[C@H](C(C)C)NC(=O)[C@H](CC(C)C)N(C)C(=O)CN(C)C1=O | 67.8% | 64.9% | 72.8% | 76.1% | 71.2% | 39.8% | 60.5% | 73.3% | 68.6% | 82.3% |
| Cn1cc2c(=O)nc3c(-c4nc5ccccc5[nH]4)n[nH]n3c2n1 | 80.1% | 89.7% | 93.4% | 95.8% | 89.6% | 67.1% | 53.1% | 70.6% | 72.5% | 82.5% |
| CCCCSc1ccc2nc(-c3ccc(OCCCN=C(N)N)cc3)cn2c1 | 92.7% | 53% | 22.5% | 24.5% | 13.1% | 54% | 52.8% | 52% | 61.3% | 38.3% |
| N#C/C(=N\Nc1ccc(Cl)cc1)C(=O)Nc1cc(-c2ccccc2)nn1-c1ccccc1 | 9.38% (active) | 34.1% | 62.1% | 30.4% | 23.1% | 6.71% (active) | -31% (active) | 3.27% (active) | 73.5% | 38.6% |
| CCN(CC)CC(=O)Nc1ccc2ncnc(Nc3ccc(Oc4cccc(F)c4)c(Cl)c3)c2c1 | 17.6% | 14.4% | 66.4% | 72.2% | 45.2% | 44.7% | 58.4% | 86.9% | -42% (active) | 81.3% |
| Nc1nc(Nc2cccnc2)sc1C(=O)c1ccccc1F | 27.7% | 35.9% | 30.3% | 43.1% | 42% | 43.2% | 30.1% | 42.4% | 29.8% | 65.9% |
| O=C(Nc1ccc2ncsc2c1)c1csc(Nc2ccc3[nH]ncc3c2)n1 | 26% | 19.4% | 21.6% | 41.2% | 38.6% | 40.6% | 9.43% (active) | 22.7% | 45% | 69.2% |
| Nc1nc(Nc2ccc(F)cc2)nn1C(=O)c1cc(Cl)ccc1Cl | 69.1% | 70.8% | 76.7% | 65.8% | 76.1% | 75.6% | 87% | 60.8% | 48.4% | 86% |
